Compound activity (PubChem)
This is a sample that favours compounds with a hit; in the whole collection about 6.4% have one here.
Luc counter: Counterscreen for Luciferase (Kinase-Glo TM) Inhibition. Luciferin 4-monooxygenase (Photuris pensylvanica), Q27757. Kinase-Glo luciferase, ATP luminescence, 8 min. hit rate 0.28% among 200,000. AID 1379, 2008. Potency, µM (highest dose often 38.3 µM), most hits filed as inhibitors; note: nearly all actives have a fitted effect of over 60% in size
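Kinase-Glo luciferase light output from ATP and luciferin was measured with 10 uM ATP, within the enzyme's linear range. Buffer: 50 mM imidazole pH 7.2, 50 mM KCl, 7 mM MgCl2, 0.01% Tween 20, 0.05% BSA; luminescence read after 8 min at ambient temperature.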
Gal4-VP16 FLuc: VP16 counterscreen qHTS for inhibitors of ROR gamma transcriptional activity | AID 2546, 2010 | Potency, µM (titrated, usually from 53.6 µM), most hits filed as inhibitors | hit rate 3.5% among 310,000 | Drosophila S2 Gal4-VP16 UAS-luciferase, luminescence, 20 h;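 note: Gal4-VP16 expression switched on by copper sulfate through the metallothionein promoter; nearly all actives have a fitted effect of over 50% in size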
RORgamma inh: qHTS for inhibitors of ROR gamma transcriptional activity. hit rate 5.4% among 310,000. Drosophila S2 Gal4-RORgamma UAS-luciferase reporter, 20 h. Potency, µM (highest dose often 53.6 µM), usual class: inhibitors. AID 2551, 2010. Nuclear receptor ROR-gamma (Mus musculus), P51450; note: nearly all actives have a fitted effect of over 60% in size
Target sequence (P51450 whole entry, looked up, the tested form may be a part): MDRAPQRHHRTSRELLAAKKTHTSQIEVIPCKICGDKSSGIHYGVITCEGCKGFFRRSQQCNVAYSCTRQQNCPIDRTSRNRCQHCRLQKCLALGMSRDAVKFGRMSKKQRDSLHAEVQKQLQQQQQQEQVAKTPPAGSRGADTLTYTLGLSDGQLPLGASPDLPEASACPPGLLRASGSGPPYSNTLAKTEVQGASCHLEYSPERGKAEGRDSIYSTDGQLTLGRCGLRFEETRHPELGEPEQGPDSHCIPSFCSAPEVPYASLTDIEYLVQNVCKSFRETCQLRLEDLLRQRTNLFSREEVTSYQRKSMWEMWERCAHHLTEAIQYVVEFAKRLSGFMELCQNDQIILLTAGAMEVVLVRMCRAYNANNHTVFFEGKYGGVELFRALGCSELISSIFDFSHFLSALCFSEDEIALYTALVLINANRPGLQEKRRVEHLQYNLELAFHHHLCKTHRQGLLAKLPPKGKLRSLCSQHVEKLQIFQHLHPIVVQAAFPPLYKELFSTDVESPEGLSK
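Stably transfected Drosophila Schneider cells are the test system, with ROR gamma fused to Gal4 and luciferase under UAS control; luminescence is read after 20 hr of 700 uM copper sulfate induction at ambient temperature.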
Large screens that a line does not name were inactive. Calls come from the whole dose curve; as a rule, active = well fitted curve in the direction sought with a large enough effect; inconclusive = small, poorly fitted or top-dose-only effect, or another doubt; inactive = no such curve, though single readings can be large; an effect the other way counts as inactive or inconclusive.

O=C(COc1ccc([N+](=O)[O-])cc1)N(Cc1cccs1)C1CCS(=O)(=O)C1 (configuration not stated)	none (no result: Luc counter)
O=C1CN(C(=S)Nc2ccccc2Cl)CCN1	none
CSc1nnc(NC(=O)c2ccco2)s1	none (no result: Luc counter)
Cc1cc2ncc(C(=O)Nc3ccsc3C(=O)O)c(C)n2n1	none
CC(=O)N1CCN(C(=S)NC(=O)c2c(-c3ccccc3Cl)noc2C)CC1	Gal4-VP16 FLuc 5.01µM, RORgamma inh 1.58µM
COc1ccc(NC(=S)N2CCN(C(c3ccccc3)c3ccccc3)CC2)cc1OC	Gal4-VP16 FLuc 12.6µM, RORgamma inh 8.91µM
O=C(/C=C/c1ccco1)NCC(=O)N/N=C/c1ccccc1[N+](=O)[O-]	none
CCOC(=O)N1CCN(C(=O)CNC(=O)c2ccc(Br)cc2)CC1	none (no result: Luc counter)
Cc1nc(NC(=O)/C=C/c2ccc(C(C)(C)C)cc2)sc1C(=O)N(C)C	RORgamma inh inconclusive
Cc1nccn1CCOc1ccccc1Cl	RORgamma inh inconclusive (no result: Luc counter)
CCOC(=O)C(=O)N1CCC(Cc2ccccc2)CC1	none
COc1cc([N+](=O)[O-])ccc1NC(=S)Nc1cc(C(=O)OC(C)C)cc(C(=O)OC(C)C)c1	none
CCn1c(NC(=O)c2ccccc2)nc2ccccc21	Gal4-VP16 FLuc 2.5µM, RORgamma inh 0.32µM (no result: Luc counter)
CC(C)(C)[C@]1(O)CCN2CC3c4ccccc4CCc4cccc(c43)[C@@H]2C1 (some centres not stated)	none
Cc1cccc(NC(=S)Nc2ccc(N3CCOCC3)cc2)c1C	Gal4-VP16 FLuc inconclusive, RORgamma inh inconclusive
CC(C)(C)NC(=O)C(c1cccs1)N(Cc1ccc(F)cc1)C(=O)c1csnn1 (configuration not stated)	none (no result: Luc counter)
C/C(Cn1cnc([N+](=O)[O-])n1)=N\NC(=O)c1ccc(Br)cc1	RORgamma inh inconclusive
Cc1c(C(=O)N/N=C/c2ccc(Cl)cc2)[nH]c2ccc(Cl)cc12	Gal4-VP16 FLuc 11µM, RORgamma inh 11µM
O=C(N[C@@H](Cc1ccccc1)C(=O)OCc1ccccc1)c1nc[nH]c1C(=O)N1CCc2ccccc2C1	Gal4-VP16 FLuc inconclusive, RORgamma inh 13µM (no result: Luc counter)
Cc1nn(-c2ccc(Cl)cc2)c(NC(=O)C(C)C)c(-c2ccccc2)c1=O	none (no result: Luc counter)
NC(=S)Nc1cccc2[nH]ccc12	none
COc1ccc(-c2cc(C(=O)N3CCN(S(=O)(=O)c4ccccc4)CC3)[nH]n2)cc1	RORgamma inh inconclusive (no result: Luc counter)
COC(=O)/C=C1\S/C(=N/N=C/c2ccc(Cl)cc2)NC1=O	none (no result: Luc counter)
CCOc1ccc(-c2ccc(/C=C3/C(=N)N4C(C)=CSC4=NC3=O)o2)c([N+](=O)[O-])c1	Gal4-VP16 FLuc inconclusive
CC(C(=O)Nc1ccccc1-c1ccccc1)N(C)Cc1nc2ccccc2c(=O)[nH]1 (configuration not stated)	RORgamma inh 14µM
Cc1onc(-c2ccccc2Cl)c1C(=O)N1CCCC1	none (no result: Luc counter)
COc1cc(OC)c(NC(=O)CN(C)S(=O)(=O)c2ccc3[nH]c(=O)oc3c2)cc1Cl	none (no result: Luc counter)
Cc1cccc(-c2noc(CCCC(=O)Nc3ccc(C(N)=O)cc3)n2)c1	Gal4-VP16 FLuc 11.2µM, RORgamma inh 15.8µM
CC(C)=CCC/C(C)=C/C=C/C1=CC2(C)CC1(C)C(/C=C(\C)CCC=C(C)C)CC2=O (configuration not stated)	none (no result: Luc counter)
CS(=O)(=O)N1CCC2(CCN(C(c3ccccc3)c3ccccc3)CC2)CC1	none
COc1ccccc1Nc1nc(-c2sc(N)nc2C)cs1	RORgamma inh inconclusive (no result: Luc counter)
CCc1c(O)nc(SCC(=O)Nc2nc3ccccc3s2)n(C2CCCCC2)c1=O	none (no result: Luc counter)
Cc1cccc(OCCCC(=O)Nc2ccc(S(=O)(=O)Nc3nccs3)cc2)c1C	RORgamma inh inconclusive (no result: Luc counter)
CSc1ncc(Cl)c(C(=O)Nc2nnc(SC/C=C/c3ccccc3)s2)n1	none
CC12CCC(c3nnc(SCc4ccc(Cl)cc4)nc31)C2(C)C (configuration not stated)	RORgamma inh inconclusive
Cc1ccccc1C(=O)NC1CCSC1=O (configuration not stated)	RORgamma inh inconclusive (no result: Luc counter)
COc1cc(C(=O)Nc2nc(-c3cc(C)ccc3C)c(C)s2)ccc1OCC(=O)Nc1ccc(F)cc1	none
Cc1ccc(OCC(O)C(C)NC(C)C)c2c1CCC2 (configuration not stated)	none (no result: Gal4-VP16 FLuc, RORgamma inh)
COc1ccc(S(=O)(=O)N/N=C(/C)c2ccncc2)c(OC)c1	none (no result: Luc counter)
N#Cc1ccccc1OCC(=O)Nc1ccc2c(c1)OCCCO2	Gal4-VP16 FLuc inconclusive (no result: Luc counter)
COc1ccc(-n2c(=O)c(-c3cccs3)nc3cnc(N4CCN(C)CC4)nc32)cc1	none (no result: Luc counter)
O=C1NC[C@H](Cc2ccc(O)cc2)N(CCc2cccc3ccccc23)C1=O	none (no result: Luc counter)
O=S(=O)(c1ccc2oc(=S)[nH]c2c1)N1CCCCC1	none (no result: Luc counter)
CCN(CC(=O)NCCc1ccc(S(N)(=O)=O)cc1)Cc1nc2ccccc2c(=O)[nH]1	Gal4-VP16 FLuc 20µM, RORgamma inh 6.3µM
CC(=O)C1C(=O)C=C(c2cccs2)CC1c1ccccc1 (configuration not stated)	RORgamma inh 13µM
CC1CCC(N2CCNCC2)CC1 (configuration not stated)	none
COc1cc(/C=N/NC(=O)c2ccc(N)cc2)ccc1OC(=O)c1cccc(C)c1	none (no result: Luc counter)
O=C1[C@H]2[C@H]3[C@H](O)[C@H](O)C/C(=N/OCc4ccccc4)[C@H]3CC[C@@H]2C(=O)N1C1CCCCC1	none (no result: Luc counter)
CCSc1nc2sc3c(c2c(=O)n1-c1ccccc1)CCN(C(C)C)C3	none (no result: Luc counter)
COc1ccc(CC2S/C(=N/N=C/c3ccccc3O)NC2=O)cc1 (configuration not stated)	Gal4-VP16 FLuc inconclusive, RORgamma inh 5.62µM (no result: Luc counter)
COc1cc(/C=N/Nc2ncnc3sc4c(c23)CCC4)ccc1O	Gal4-VP16 FLuc inconclusive
Cc1ccc(OC(=O)CN2C(=O)c3ccccc3C2=O)cc1C	none (no result: Luc counter)
CCOc1cccc(C(=O)Nc2ccc(N3CCN(S(C)(=O)=O)CC3)cc2)c1	none
NCC(=O)N[C@@H](CCCN=C(N)N)C(=O)NCC(=O)N[C@@H](CC(=O)O)C(=O)N[C@@H](CO)C(=O)O	none (no result: Luc counter)
O=C(N/N=C/c1cc(Cl)ccc1O)c1ccccc1Br	Gal4-VP16 FLuc 1.3µM, RORgamma inh 0.71µM (no result: Luc counter)
CCOC(=O)CNC(=O)CSc1nnc(NC(=O)c2ccc3c(c2)OCO3)s1	Gal4-VP16 FLuc inconclusive, RORgamma inh 7.1µM (no result: Luc counter)
COc1ccc(-c2cn[nH]c2-c2ccc(OC)cc2O)cc1	Gal4-VP16 FLuc 20µM, RORgamma inh inconclusive (no result: Luc counter)
COc1ccc(N2CCC(CNC(=O)Nc3cccc(OC)c3)C2)cc1 (configuration not stated)	none
COc1ccc(Cl)cc1NC(=O)c1[nH]nc(OC)c1[N+](=O)[O-]	RORgamma inh 3.55µM
CCCCC/C=C\C/C=C\C/C=C\C/C=C\CCCC(=O)C(F)(F)F	none
O=C(CCN1CCCCCC1)Nc1ccc2c(c1)OCCO2	none
Cn1c(C(=O)N2CCN(C(=O)c3ccco3)CC2)cc2c(=O)n3ccccc3nc21	Gal4-VP16 FLuc 14µM
O=C(N/N=C\C=C\c1ccco1)c1cncc(Br)c1	Gal4-VP16 FLuc inconclusive, RORgamma inh 2.24µM (no result: Luc counter)
CCNc1nc(-c2ccc(OC(F)F)cc2)c(C)s1	RORgamma inh 11µM (no result: Luc counter)
S=C1NC2(CCCCC2)N=C1c1ccccc1	Gal4-VP16 FLuc 3.5µM, RORgamma inh 3.2µM
O=C(CCN1CCc2ccccc21)c1ccc2c(c1)OCCO2	Gal4-VP16 FLuc 11.2µM
Cc1cccc(Nc2n[nH]c(=S)s2)c1C	RORgamma inh inconclusive
